{
  "source": "paper PMC4552634",
  "about": "“A New Set of Chemical Starting Points with Plasmodium falciparum Transmission-Blocking Potential for Antimalarial Drug Discovery” (PLoS ONE, 2015)",
  "note": "Out of some 13,000 compounds screened, about 3,200 (25%) showed an effect of 50% or more. Some of the results follow.",
  "data": [
    {"test_system": "P. falciparum stage V gametocytes", "parameters": "BacTiter-Glo ATP luminescence viability of purified stage V gametocytes in 384-well plates, per cent inhibition versus DMSO", "conditions": "48 h, 5 µM; inhibitor", "units": {"% Inhibition": "%"}, "values": [
      {"smiles": "CC(=O)N(Cc1nc(-c2cc(Cl)c(Cl)s2)cs1)c1c(C)cccc1C", "note": "[TCMDC-135640]", "% Inhibition": -42.77},
      {"smiles": "O=c1cc(NCCC2CC=CCN2Cc2ccc(Cl)c(Cl)c2)[nH]c2ccccc12", "note": "(stereo not drawn) [TCMDC-139445]", "% Inhibition": 3.776},
      {"smiles": "O=C(NCC1CCN(Cc2cccc(F)c2)C1)c1cc(-c2cccc(C(F)(F)F)c2)cs1", "note": "(stereo not drawn) [TCMDC-134480]", "% Inhibition": 4.488},
      {"smiles": "CN1CC[C@@H](Oc2cc(NC(=O)Nc3ccccc3Br)ccc2Cl)C1", "note": "[TCMDC-136144]", "% Inhibition": 79.19},
      {"smiles": "Clc1ccc(-c2cc(-c3csc(Nc4ccncc4)n3)on2)cc1", "note": "[TCMDC-135160]", "% Inhibition": -12.1},
      {"smiles": "COc1cc(Nc2nccc(N3CCC(NC(=O)c4cccc(NC(C)=O)c4)C3)n2)cc(OC)c1OC", "note": "(stereo not shown) [TCMDC-133622]", "% Inhibition": -17.51},
      {"smiles": "CC(=O)Nc1nc(C(=O)Nc2cccc(-c3cccc(-c4nc5ccc(F)cc5[nH]4)c3)c2)cs1", "note": "[TCMDC-137124]", "% Inhibition": 18.32},
      {"smiles": "CN(C)CCCNCc1ccc(-c2ccc(CNCCOc3ccccc3)cc2)cc1", "note": "[TCMDC-141457]", "% Inhibition": 91.94},
      {"smiles": "c1cn(-c2ccc(CNc3nccc(Nc4ccc(OCCN5CCOCC5)cc4)n3)cc2)cn1", "note": "[TCMDC-134665]", "% Inhibition": 13.33},
      {"smiles": "Cc1ccc(CNC(=O)[C@H](CCCN)Nc2cc(C)nc(Nc3ccccc3)n2)cc1", "note": "[TCMDC-134744]", "% Inhibition": 61.85},
      {"smiles": "CN1CCN(CCCCCNc2c3ccccc3nc3ccccc23)CC1", "note": "[TCMDC-137541]", "% Inhibition": 96.5},
      {"smiles": "Cc1ccc2nc(C)cc(N/N=C/c3ccccc3[N+](=O)[O-])c2c1", "note": "[TCMDC-123975]", "% Inhibition": -3.364},
      {"smiles": "CCOc1cc(C(=O)NC2CCN(Cc3ccccc3)CC2)ccc1-c1nc2ccc(Cl)cc2[nH]1", "note": "[TCMDC-140912]", "% Inhibition": -17.04},
      {"smiles": "O=C(NCCCCCN1CCC(c2c[nH]c3ccccc23)CC1)Nc1cccc(Cl)c1", "note": "[TCMDC-139167]", "% Inhibition": 82.38},
      {"smiles": "CCn1c(Sc2ccc([N+](=O)[O-])c(C#N)c2)nnc1-c1cccc(Cl)c1", "note": "[TCMDC-135234]", "% Inhibition": 107.6},
      {"smiles": "NC(N)=NC(=O)Nc1cc(Br)c(Br)c(Br)c1", "note": "[TCMDC-137506]", "% Inhibition": -8.388},
      {"smiles": "COc1cccc(-c2cnc(N)c(-c3nc4ccc(F)cc4[nH]3)c2)c1", "note": "[TCMDC-138791]", "% Inhibition": -6.276},
      {"smiles": "CCOc1ncccc1CN1CCC(N2CCc3cc(NC(=O)c4cc(C)on4)ccc32)C1", "note": "(stereo not shown) [TCMDC-135086]", "% Inhibition": -27.43},
      {"smiles": "COc1cc(C(C)C)nc2ccc(NC(=O)c3ccc(C(=O)Nc4ccc5nc(C(C)C)cc(OC)c5c4)cc3)cc12", "note": "[TCMDC-140150]", "% Inhibition": 33.52}
    ]}
  ]
}
